Data: PubChem BioAssay AID1159580 (chemical genetic matrix, 2015)
In all, about 5,500 compounds went through this assay and about 2,000 (36%) were called active. Not shown: some 18% with an inconclusive outcome. No stated cut-off is given here; in the data, active means normalized growth mostly below about 0.91 (no sharp cut-off); inconclusive means no clear call, values can overlap the other calls; inactive means mostly above about 0.92. This is one part of the list.

Experiment: chemical genetic growth profiling, strain panel (AID 1159580);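 further: tested at 20 µM; growth read once vehicle control cultures reached saturation at 30 °C; 1 = growth at the plate median or of vehicle wells; lower values mean less growth of the strain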
Settings: S. cerevisiae deletion strains, growth OD

Measured: normalized growth

CC(C)=CCC/C(C)=C/COc1ccc2ccc(=O)oc2c1
inactive: locus YAL021C, strain ccr4, hits give low values 0.994 | locus YAL026C, strain drs2, hits give low values 0.999 | locus YAL030W, strain snc1, hits give low values 0.986 | locus YBL061C, strain skt5, hits give low values 0.985 | locus YBR009C, strain hhf1, hits give low values 0.976 | locus YBR023C, strain chs3, hits give low values 0.982 | locus YBR171W, strain sec66, hits give low values 0.981 | locus YBR231C, strain swc5, hits give low values 0.996 | locus YBR279W, strain paf1, hits give low values 0.99 | locus YCL011C, strain gbp2, hits give low values 0.978 | locus YCL016C, strain dcc1, hits give low values 0.988 | locus YCL061C, strain MRC1, hits give low values 1 | locus YCL069W, strain vba3, hits give low values 0.985 | locus YCR088W, strain abp1, hits give low values 0.99 | locus YDL005C, strain med2, hits give low values 1 | locus YDL040C, strain nat1, hits give low values 0.986 | locus YDR001C, strain nth1, hits give low values 0.993 | locus YDR069C, strain doa4, hits give low values 0.998 | locus YDR137W, strain rgp1, hits give low values 0.893 | locus YDR159W, strain sac3, hits give low values 1.01 | locus YDR195W, strain ref2 1.04 | locus YDR297W, strain sur2, hits give low values 0.984 | locus YDR334W, strain swr1, hits give low values 0.992 | locus YDR335W, strain msn5, hits give low values 1 | locus YDR392W, strain spt3, hits give low values 0.952 | locus YEL003W, strain gim4, hits give low values 0.997 | locus YEL037C, strain rad23, hits give low values 0.991 | locus YEL061C, strain CIN8 (second series), hits give low values 0.993 | locus YER015W, strain faa2, hits give low values 1 | locus YER016W, strain bim1, hits give low values 0.986 | locus YER111C, strain swi4, hits give low values 1 | locus YER155C, strain BEM2 (second series), hits give low values 0.999 | locus YFR010W, strain ubp6, hits give low values 1 | locus YGL167C, strain pmr1, hits give low values 0.985 | locus YGL173C, strain kem1, hits give low values 0.99 | locus YGL227W, strain vid30, hits give low values 0.992 | locus YGL240W, strain doc1, hits give low values 0.999 | locus YGL253W, strain hxk2, hits give low values 0.994 | locus YHR013C, strain ard1, hits give low values 0.971 | locus YHR027C, strain rpn1, hits give low values 0.998 | locus YHR030C, strain SLT2, hits give low values 0.948 | locus YHR079C, strain IRE1, hits give low values 0.969 | locus YHR142W, strain chs7, hits give low values 0.962 | locus YJL092W, strain hpr5, hits give low values 1 | locus YJL095W, strain BCK1 (second series), hits give low values 0.987 | locus YJL095W, strain BCK1, hits give low values 0.937 | locus YJL115W, strain asf1, hits give low values 1 | locus YJL129C, strain trk1, hits give low values 0.911 | locus YJL154C, strain vps35, hits give low values 0.99 | locus YJL164C, strain tpk1, hits give low values 0.966 | locus YJL166W, strain qcr8, hits give low values 0.99 | locus YJL187C, strain SWE1, hits give low values 0.99 | locus YJR066W, strain TOR1, hits give low values 0.932 | locus YKL160W, strain elf1, hits give low values 0.976 | locus YKR026C, strain gcn3, hits give low values 0.99 | locus YKR091W, strain srl3, hits give low values 0.985 | locus YLL001W, strain dnm1, hits give low values 1 | locus YLL026W, hits give low values 0.984 | locus YLL041C, strain sdh2, hits give low values 0.983 | locus YLR027C, strain aat2, hits give low values 0.974 | locus YLR113W, strain HOG1, hits give low values 0.944 | locus YLR221C, strain rsa3, hits give low values 0.976 | locus YLR258W, strain gsy2, hits give low values 0.981 | locus YLR262C, strain YPT6 (second series), hits give low values 0.932 | locus YLR320W, strain mms22, hits give low values 0.974 | locus YLR342W, strain FKS1, hits give low values 0.97 | locus YLR357W, strain rsc2, hits give low values 1.01 | locus YLR370C, strain arc18, hits give low values 0.999 | locus YLR384C, strain iki3, hits give low values 0.992 | locus YML120C, strain ndi1, hits give low values 0.973 | locus YMR058W, strain fet3, hits give low values 1 | locus YMR125W, strain sto1, hits give low values 0.996 | locus YMR129W, hits give low values 0.993 | locus YMR205C, strain PFK2, hits give low values 0.96 | locus YMR231W, strain pep5, hits give low values 0.965 | locus YNL071W, strain lat1, hits give low values 0.965 | locus YNL183C, strain NPR1, hits give low values 0.912 | locus YNL209W, strain ssb2, hits give low values 0.983 | locus YNL248C, strain rpa49, hits give low values 0.981 | locus YNL322C, strain KRE1 (second series), hits give low values 0.994 | locus YNR049C, strain mso1, hits give low values 0.996 | locus YOR001W, strain rrp6, hits give low values 0.989 | locus YOR070C, strain gyp1, hits give low values 0.983 | locus YOR080W, strain dia2, hits give low values 0.997 | locus YOR083W, strain WHI5, hits give low values 0.978 | locus YOR106W, strain vam3, hits give low values 0.933 | locus YOR231W, strain MKK1, hits give low values 0.968 | locus YOR265W, strain rbl2, hits give low values 0.973 | locus YOR270C, strain vph1, hits give low values 0.896 | locus YOR290C, strain snf2, hits give low values 0.968 | locus YPL051W, strain arl3, hits give low values 0.987 | locus YPL078C, strain atp4, hits give low values 0.983 | locus YPL106C, strain sse1, hits give low values 1.01 | locus YPL240C, strain hsp82, hits give low values 0.992 | locus YPL256C, strain CLN2, hits give low values 0.917
